# From PubChem BioAssay AID463165 (Johns Hopkins Ion Channel Center, 2010)
# The campaign covered roughly 310,000 compounds. About 1,400 (0.45%) were called active. This is one part of a sample in which actives are shown more often than they occur.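 Rule for the calls: active = B-score, a plate-corrected calcium signal, over three deviations above library mean, with baseline fluorescence within five deviations of library mean; inactive = the rest.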
# Target: Regulator of G-protein signaling 4 (Homo sapiens) (UniProt P49798)
# Sequence (P49798 whole entry, looked up): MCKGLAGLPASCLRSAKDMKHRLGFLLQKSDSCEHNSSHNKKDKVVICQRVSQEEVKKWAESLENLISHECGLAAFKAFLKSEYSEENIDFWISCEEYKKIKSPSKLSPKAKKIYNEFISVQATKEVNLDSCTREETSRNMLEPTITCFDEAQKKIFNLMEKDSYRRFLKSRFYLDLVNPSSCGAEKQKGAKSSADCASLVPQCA
# Test: RGS4 inhibitors, primary screen, cell-based, HEK293 M3R inducible RGS4, calcium flux (AID 463165);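 note: RGS4 expression induced by doxycycline in cells with stable M3 receptor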;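 for B-score: B-score is computed from the integrated fluorescence ratio over baseline after carbachol; higher B-score means a larger calcium signal and so more RGS4 inhibition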
# Details: Fluo-4 calcium flux, at 10 µM, triggered by carbachol at its EC20; active compounds read high
row,SMILES,B-score
1,Cc1cc(=O)oc2cc(OC(C)C(=O)Nc3ccc(N4CCOCC4)cc3)ccc12 (stereo not drawn),inactive
2,O=C(CN1C(=O)COc2ccc(Cl)cc21)N1CCOCC1,inactive
3,Cc1ccc2c(c1)N(CC(=O)NCCc1ccc(Cl)cc1)C(=O)c1cccnc1O2,inactive
4,Oc1ccc(Br)cc1/C=N/Nc1ccccn1,inactive
5,CCOC(=O)c1c(NC(C)=O)sc2c(O)c(Br)ccc12,inactive
6,C/C(=N\NC(=O)CSc1nc2ccccc2c(=O)n1-c1ccccc1C)c1cccs1,inactive
7,Cc1ccc2nc(-c3ccc(NC(=O)CN(C)S(=O)(=O)c4ccccc4)cc3)sc2c1,inactive
8,Cc1ccc(-c2csc(NC(=O)C3=COCCO3)n2)cc1C,9.56 (active)
9,COc1ccc(C(=O)/C=C/c2cccnc2)c(OC)c1,inactive
10,O=C1Nc2ccc(Br)cc2/C1=N/N=C/C1=C(N2CCOCC2)C(=C\c2ccccc2)/CC1,13.1 (active)
11,O=C(Nc1ccccc1)OCc1cn(-c2ccc(Cl)cc2)nn1,inactive
12,O=c1[nH]c(N2CCOCC2)nc2ccccc12,inactive
13,CC(=O)c1ccc2c(c1)c1ccccc1n2CC(C)C,inactive
14,CC(=O)Nc1ccc(S(=O)(=O)Nc2cccc(NC(=O)C(C)(C)C)c2)cc1,inactive
15,COc1ccccc1N1CCN(S(=O)(=O)CCNC(=O)c2ccc(OC(C)C)cc2)CC1,inactive
16,O=C(O)C1C2CC2CN1C(=O)c1ccc(Cl)cc1Cl (stereo not drawn),inactive
17,Nc1ccccc1SC(C[N+](=O)[O-])c1ccccc1 (stereo not drawn),7 (active)
18,CN1C(=O)/C(=C\c2ccc(-c3ccccc3)o2)SC1=S,inactive
19,Cc1cccc(C(=O)NC(=S)N(C)C2CCCCC2)c1,inactive
20,COc1ccc(-c2csc(Cc3nc(O)cs3)n2)cc1,inactive
21,CCOC(=O)C1=NN(c2ccc(Cl)cc2)/C(=C/C2=NCCc3cc(OC)c(OC)cc32)S1,4.81 (active)
22,O=C(c1cccnc1)N(c1cc2sc(=O)oc2c2ccccc12)S(=O)(=O)c1ccccc1,inactive

row,SMILES,B-score
1,N#C/C(=C\C1=C(N2CCOCC2)C(=C\c2ccccc2)/CC1)C(=O)Nc1ccccc1F,inactive
2,CC(CO)NCC12CC3CC(CC(C3)C1)C2 (stereo not drawn),inactive
3,CC1=NOC(=O)/C1=C\c1ccccc1,inactive
4,NC(=O)C1CCN(CC(O)CSc2ccc(F)cc2)CC1 (stereo not drawn),inactive
5,O=C(Nc1ccc(Cl)cc1)OCc1cc(-c2ccccc2)on1,6.27 (active)
6,O=C(NC(=S)Nc1ccc(S(=O)(=O)N2CCOCC2)cc1)c1ccccc1[N+](=O)[O-],inactive
7,CNc1nc(Nc2ccc(C)c(Cl)c2)nc(N)c1[N+](=O)[O-],12.7 (active)
8,Cc1ccsc1/C=N/n1c(=S)[nH]nc(C)c1=O,5.78 (active)
9,COC(=O)NNC(=O)C1CCC(C)CC1 (stereo not drawn),inactive
10,O=C(Oc1c(-c2ccco2)oc2ccccc2c1=O)c1cccnc1,inactive
11,Cc1c(NC(=O)c2cccnc2)c(=O)n(-c2ccccc2)n1C,inactive
12,C(=N\N1CCN(c2ccccn2)CC1)/C1=C(N2CCOCC2)C(=C/c2ccccc2)/CC1,inactive
13,CCCCN1C(=S)NC[C@@H]1C(C)CC (stereo partly drawn),inactive
14,COc1ccc(CN(C(=O)CSc2nnc(-c3ccc(OC)c(OC)c3)o2)c2ccc(F)cc2)cc1,inactive
15,CC(CC(=O)C1C(C)C=CCC1(C)C)NNC(N)=O (stereo not drawn),inactive
16,O=[N+]([O-])/C=C/c1ccc2c(ccn2Cc2ccccc2)c1,44.8 (active)
17,Cn1c(SCC(=O)N2CCCC2)nnc1-c1cccs1,inactive
18,CCCCN1C(=O)CC(N2CCOCC2)C1=O (stereo not drawn),inactive
19,CCc1nnc(NS(=O)(=O)c2ccc(NC(=S)NC(=O)/C=C/c3cccs3)cc2)s1,inactive
20,S=c1[nH]nc(-c2cccs2)n1/N=C/c1cccs1,inactive
21,CNc1nccc(-c2ccc(Cl)cc2)c1C#N,inactive
22,Clc1ccc(CN2CCN(/N=C/c3cccnc3)CC2)cc1,inactive

row,SMILES,B-score
1,Nc1ccc(-c2nnc(-c3ccccc3)o2)cc1,inactive
2,Brc1ccc(-c2csc(N/N=C/c3cccnc3)n2)cc1,7.99 (active)
3,COc1ccc(-c2nc3cc([N+](=O)[O-])ccc3o2)cc1OC,inactive
4,COc1cc(/C=C2\SC(=O)NC2=O)ccc1OCc1ccc(Cl)nc1,inactive
5,COCCNC(=O)C(OC(=O)c1cccs1)c1ccc(F)cc1 (stereo not drawn),inactive
6,NC(=O)NC(=O)CSc1nc2cc([N+](=O)[O-])ccc2n1-c1cccc(C(F)(F)F)c1,inactive
7,O=C(O)c1ccc2c(c1)C(=O)N(c1ccc(/C=C/C(=O)c3ccccc3)cc1)C2=O,24.6 (active)
8,Cc1csc(NC(=O)C2=COCCO2)n1,inactive
9,COc1ccc(S(=O)(=O)NCCc2cc3ccc(C)c(C)c3[nH]c2=O)cc1,inactive
10,Cc1nc(Nc2ccc(S(=O)(=O)N3CCCC3)cc2)c2nnn(Cc3ccccc3)c2n1,inactive
11,Cc1cc(-c2n[nH]c(=S)n2/N=C/C(Br)=C/c2ccccc2)n[nH]1,7.31 (active)
12,CCOC(=O)C1=C(CN2CCc3ccccc32)NC(=O)NC1c1ccc(Cl)cc1 (stereo not drawn),inactive
13,Cc1ccc(N(C(=O)c2ccc(S(=O)(=O)N(C)C)cc2)C2C=CS(=O)(=O)C2)cc1 (stereo not drawn),inactive
14,CC(=O)Nc1ccc(-c2csc(NC=C3C(=O)OC(C)(C)OC3=O)n2)cc1,inactive
15,COc1ccc(-c2cc(C(=O)N/N=C/c3cccnc3)c3ccccc3n2)c(OC)c1,inactive
16,O=C(/C=C/Sc1ncn[nH]1)c1ccc(Cl)cc1,12 (active)
17,Cc1ccc(NC(=O)OCc2cncs2)cc1,inactive
18,CCOc1ccc(NC(=O)C/C(C)=N/NC(=O)Cc2cccs2)cc1,7.41 (active)
19,CS(=O)(=O)c1ccc(C(=O)OCC(=O)NNC(=O)COc2ccc(Cl)cc2)cc1,inactive
20,FC(F)(F)c1ccc(-n2cn[nH]c2=S)cc1,inactive
21,O=C(CCN1CCc2ccccc2C(O)(c2ccccc2)C1)c1ccc2c(c1)OCCO2 (stereo not drawn),8.45 (active)
22,CCc1nn(CCCC(=O)NCc2ccc(C)cc2)c(=O)c2cc3occc3n12,inactive

row,SMILES,B-score
1,O=c1c2cc([N+](=O)[O-])ccc2nc2n1CCC2,inactive
2,COc1ccc(NC(=O)/C(Cl)=C(/Cl)S(=O)Cc2ccc(C)cc2)cn1 (stereo not drawn),5.83 (active)
3,Nc1nc(-c2ccccc2)cc(-c2ccccc2)n1,inactive
4,Brc1ccc(-c2csc(N/N=C/c3ccc4c(c3)OCO4)n2)cc1,inactive
5,CCCc1nn(C)c2c(=O)[nH]c(-c3cc(S(N)(=O)=O)ccc3OCC)nc12,inactive
6,Cc1noc(C)c1S(=O)(=O)Nc1cc(C(F)(F)F)ccc1N1CCOCC1,inactive
7,CC(=O)Nc1ccc(S(=O)(=O)Nc2nc(-c3ccc(C(C)(C)C)cc3)cs2)cc1,5.98 (active)
8,CCc1ccc(C2C(C#N)=C(N)N(N3CCOCC3)C3=C2C(=O)CC(C)(C)C3)s1 (stereo not drawn),4.85 (active)
9,CCOC(=O)c1ccccc1NC(=O)COC(=O)CCC(=O)N1CCOCC1,inactive
10,CC(C)=CCCC1(C)C=Cc2c(ccc3c2[nH]c2cc(O)c(C)cc23)O1 (stereo not drawn),inactive
11,COc1cccc(OC)c1C(=O)Nc1ccc(Cc2ccncc2)cc1,inactive
12,CCCN(CCc1ccccc1)C1CCc2c(O)cccc2C1 (stereo not drawn),inactive
13,COc1cc(/C=N/NC(=O)c2cccnc2)ccc1OC(=O)c1cccc(Br)c1,inactive
14,Cc1nc(-c2ccc(Cl)cc2)sc1C(=O)CBr,inactive
15,C=CCOc1ccc(/C=C2/C(=O)ON=C2C)cc1OCC,9.13 (active)
16,C#CCOc1ccccc1/C=C1/C(=O)ON=C1C,inactive
17,Oc1ccc(-c2[nH]ncc2-c2nc3ccccc3s2)c(O)c1,5.08 (active)
18,Cc1ccc(C)c(Cn2nnc3c(=O)[nH]c(C(=O)Nc4ccc(F)cc4)nc32)c1,7.87 (active)
19,Cc1ccccc1OC(=O)Cn1c(C(F)(F)F)nc2ccccc21,inactive
20,CN(c1ccccc1)S(=O)(=O)c1cc(C(=O)Nc2nc3ccccc3[nH]2)ccc1Cl,inactive
21,CCOC1CS(=O)(=O)CC1OCC (stereo not drawn),inactive
22,Cc1cc(C)c2nc(-c3ccco3)cc(C(=O)O)c2c1,inactive

row,SMILES,B-score
1,Cc1ccc(C)c2c1cc(C)c1nnc(SCC(=O)Nc3cccc(C(=O)O)c3)n12,inactive
2,CCOc1ccccc1NC(=O)Cc1cccs1,inactive
3,C=CCSc1nc2c(c(=O)[nH]1)C(C(C)C)C(C#N)=C(N)O2 (stereo not drawn),7.64 (active)
4,O=C1CCNCCN1[C@H](CO)Cc1ccccc1,inactive
5,O=S(=O)(Nc1ccc2[nH]ncc2c1)c1ccccc1Cl,inactive
6,O=C(/C=C/c1ccc(Cl)c([N+](=O)[O-])c1)c1ccc(O)cc1,6.92 (active)
7,C=CCNC(=O)CCCC(=O)NCC=C,inactive
8,N#Cc1ccc(/C=C2\CCn3c2nc2cc(C(=O)O)ccc2c3=O)cc1,inactive
9,COc1ccc(C(=O)/C=C/c2ccc(OC3CSC3)cc2)cc1,inactive
10,COc1ccc(-c2nc3c(s2)CCc2onc(-c4ccc(Br)cc4)c2-3)cc1,inactive
11,O=c1c(-c2cccc(Cl)c2)c[nH]n1-c1ccccc1,inactive
12,C[C@H](NC(=O)c1nc[nH]c1C(=O)NCC(=O)OC(C)(C)C)C(=O)OCc1ccccc1,inactive
13,CC(CO)N1CCS(=O)(=O)CC1 (stereo not drawn),inactive
14,COc1ccc(N2CCN(C(c3cc4ccc(C)cc4[nH]c3=O)c3nnnn3C3CCCC3)CC2)cc1 (stereo not drawn),inactive
15,Cc1ccccc1CN1CCC(C(=O)Nc2ccc(Oc3cccnc3)cc2)CC1,inactive
16,CN(C)c1ccc(/C=C/C(=O)c2ccc(O)cc2)cc1[N+](=O)[O-],inactive
17,CC(=O)Nc1cccc(-c2nc3ccccc3s2)c1C,inactive
18,O=C(O)CCCCCCCCc1cn(CN2C(=O)c3ccccc3C2=O)nn1,inactive
19,O=C(C1CCC(=O)N(C2CC2)C1)N1CCN(c2ccc(Cl)cc2)CC1 (stereo not drawn),inactive
20,CNc1nc(-c2ccccc2)cc(-c2ccccc2)n1,inactive
